PNC inhibitor: perinucleolar compartment assembly inhibition; activity change (PNC), negative = inhibition, % at 10 µM; 140,000 compounds, 3.1% hits; PC3M PTB-GFP, PNC prevalence imaging, 16 h; stronger effect = lower value; AID 2417;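 active means readout at or below -70, meaning at least 70% loss of cells showing the perinucleolar compartment, a nuclear body marking cancer cells; inconclusive means readout between -30 and a set limit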;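 further: plate controls were DMSO wells for no effect and camptothecin positive control wells for full effect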
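PC3M cells stably expressing PTB-GFP, 750–1000 cells/well, treated 16 h at 37 °C with compound (23 nl of library stock), in duplicate. After paraformaldehyde fixation and Hoechst stain, imaged at 20x; PNC prevalence scored by image analysis.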
Luc counter: counter-screen: inhibitors of Kinase-Glo firefly luciferase | Q27757 | Kinase-Glo luciferase, ATP luminescence, 8 min | Potency, µM (doses to about 38.3 µM), inactives show top-dose activity change, negative = inhibition, hits mostly inhibitors | 200,000 compounds, 0.28% hits | AID 1379; active means well fitted inhibition curve with a large enough effect; inconclusive means small, poorly fitted or top-dose-only effect; further: potency means the concentration at half of the fitted maximal effect; nearly all actives have a fitted effect of over 60% in size
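Recombinant Kinase-Glo luciferase, 10 uM ATP (linear range), luciferin; imidazole pH 7.2 / KCl / MgCl2 / Tween / BSA buffer; 8 min RT; luminescence.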
ALDH1A1 inh: ALDH1A1 (human) enzyme inhibition | Purified ALDH1A1, NADH fluorescence, propionaldehyde substrate | Potency, µM (top dose mostly 75.3 µM), inactives show at the highest dose activity, negative = inhibition, hits mostly inhibitors | 220,000 compounds, 7.3% hits | AID 1030;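 further: potency means the concentration at half of the fitted maximal effect; plate controls were no enzyme wells and a reference inhibitor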
Target sequence (P00352 whole entry, looked up): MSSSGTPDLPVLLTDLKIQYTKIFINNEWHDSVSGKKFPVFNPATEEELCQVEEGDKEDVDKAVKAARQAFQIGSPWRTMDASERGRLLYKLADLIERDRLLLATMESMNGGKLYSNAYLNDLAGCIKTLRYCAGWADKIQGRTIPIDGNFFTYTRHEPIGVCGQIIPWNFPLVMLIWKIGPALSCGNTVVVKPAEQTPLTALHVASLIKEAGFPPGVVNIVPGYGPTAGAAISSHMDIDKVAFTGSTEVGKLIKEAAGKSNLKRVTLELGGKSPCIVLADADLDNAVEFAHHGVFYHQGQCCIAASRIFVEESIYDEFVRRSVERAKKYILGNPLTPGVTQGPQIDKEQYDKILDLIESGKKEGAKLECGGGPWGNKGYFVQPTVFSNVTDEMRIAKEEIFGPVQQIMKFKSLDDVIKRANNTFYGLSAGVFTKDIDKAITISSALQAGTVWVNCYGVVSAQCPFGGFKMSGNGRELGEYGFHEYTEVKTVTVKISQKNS
HPGD block: inhibitors of human 15-hydroxyprostaglandin dehydrogenase (HPGD); P15428; purified HPGD, NADH fluorescence kinetic, PGE2 substrate; Potency, µM, without a hit: at the highest dose activity change, negative = inhibition, hits mostly inhibitors; 150,000 compounds, 4.3% hits; further: potency means the concentration at half of the fitted maximal effect
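20 nM HPGD preincubated 15 min at room temperature with compound in 50 mM Tris-HCl pH 8, 0.01% Tween 20. Started with 1 mM NAD+ and 30 uM prostaglandin E2; NADH fluorescence (360/450 nm) read 5 times over 30-s intervals, last minus first.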
Lamin A splicing: modulators of lamin A splicing; HeLa LMNA splicing GFP/RFP minigene ratio, 48 h; Potency, µM (titrated, usually from 46.1 µM), without a hit: top-dose ratio change, negative = inhibition, actives largely listed as inhibitors; 200,000 compounds, 0.01% hits; AID 1487; active means well fitted inhibition curve with a large enough effect in the signal ratio, with a control signal flat, not every such curve was filed as active; inconclusive means small, poorly fitted or top-dose-only effect, or effect the other way, or a change in a side signal; the % refers to the signal ratio; further: potency means the concentration at half of the fitted maximal effect
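S3 HeLa stable clones carrying a lamin A-EGFP splicing minigene plus DsRed2 were seeded at 600 cells/well in Opti-MEM with 2% FBS, pin-dosed and incubated 48 h at 37°C. Acumen cytometry (488 nm) gave the GFP/RFP total-intensity ratio.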
* hit, by the source's call; [ ] = remark or other dose. A selection: hits, their analogues and other compounds. The true share with any hit is near 10%. Unless noted, the call rests on the fitted dose curve; in most records, active means well fitted inhibition curve with a large enough effect (not every such curve was filed as active); inconclusive means small, poorly fitted or top-dose-only effect, or another doubt; inactive means no such curve, though single readings can be large or run the other way. Unless noted, on the % scale 0 is the no-effect control and ±100 the full control effect.

`CCOc1ccc(/C=N/NC(=O)c2[nH]ncc2Br)c(O)c1` gave Luc counter 11µM*, ALDH1A1 inh 11% and Lamin A splicing inconclusive.
For CCCCc1nnc(NC(=O)CSc2nc(=O)cc(N)n2-c2cccc(C)c2)s1 the results were PNC inhibitor -81*, Luc counter -1%, ALDH1A1 inh -2%, HPGD block -10% and Lamin A splicing 16%.
For O=C(c1cc(-c2ccccc2Cl)on1)N1CCN(C(=O)c2ccco2)CC1 the results were PNC inhibitor inconclusive, Luc counter 2%, ALDH1A1 inh 2%, HPGD block -19% and Lamin A splicing 15%.
Screening CN=C(NC)SC1CC(=O)N(c2ccccc2)C1=O (centres undefined) returned PNC inhibitor -18, Luc counter -1%, ALDH1A1 inh 10%, HPGD block 4% and Lamin A splicing 4%.
`COc1ccc(CCNC(=O)c2ccc3c(c2)N(Cc2cccc(Cl)c2)C(=O)c2ccccc2S3=O)cc1OC` (centres undefined) gave Lamin A splicing -15%[46 µM].
`Cc1ccc(Cn2c(CO)cnc2SCC(=O)NCc2ccccc2Cl)cc1` gave Lamin A splicing 8%[46 µM].
For CN1C(=S)SC(C)(NO)C1(C)C (centres undefined) the results were PNC inhibitor inconclusive, Luc counter 3%, ALDH1A1 inh 0.79µM*, HPGD block -27% and Lamin A splicing 15%.
CCCCNC(=O)COC(=O)c1cc(Br)ccc1Cl was read as PNC inhibitor 0, Luc counter 0%, ALDH1A1 inh 7%, HPGD block inconclusive and Lamin A splicing -7%.
Screening CCOC(=O)C(CSCC(=O)c1ccc(Cl)cc1)NC(=O)OC(C)(C)C (centres undefined) returned PNC inhibitor 19, Luc counter -4%, ALDH1A1 inh 20µM*, HPGD block -9% and Lamin A splicing 8%.
`CN[C@H]1[C@H](O)[C@@H](O[C@@H]2[C@H](O)[C@@H](O[C@H]3OC(CN)=CC[C@H]3N)[C@@H](N)C[C@H]2N)OC[C@@]1(C)O` gave Luc counter -1%[17.1 µM], ALDH1A1 inh 2%[20.9 µM], HPGD block -1% and Lamin A splicing inconclusive.
For O=C(COc1ccccc1)NNC(=O)COc1ccc([N+](=O)[O-])cc1 the results were Luc counter 1% and ALDH1A1 inh 5%.
`CC(C)(C)CC(=O)NC(=S)Nc1ccccc1C(F)(F)F` gave PNC inhibitor 49, Luc counter -9%, ALDH1A1 inh -7%, HPGD block 25µM* and Lamin A splicing 13%.
`Cc1[nH]c2ccccc2c1N=Nc1ccc(F)cc1` gave Luc counter 0%, ALDH1A1 inh 3% and Lamin A splicing -5%[9.22 µM].
Screening CCOC(=O)COc1c(Br)cc(/C=C2\SC(=O)N(CC(=O)N3CCCC3)C2=O)cc1OC returned PNC inhibitor 28, Luc counter -2%, ALDH1A1 inh 22µM*, HPGD block -11% and Lamin A splicing -11%.
`CCOC(=O)C1C(=O)NC(SCC(=O)OC)=C(C#N)C1c1ccccc1OCC` (centres undefined) gave PNC inhibitor 0, Luc counter -2%, ALDH1A1 inh 14%, HPGD block -8% and Lamin A splicing -1%.
For NC(CO)(CO)CO the results were Luc counter 2%[39.9 µM], ALDH1A1 inh 6%, HPGD block -2% and Lamin A splicing inconclusive.
O=C(Cc1cccs1)N1CCC(c2nc3c(nnn3Cc3ccccc3)c(=O)[nH]2)CC1 was read as PNC inhibitor -14, Luc counter 3%, ALDH1A1 inh inconclusive, HPGD block 4.5µM* and Lamin A splicing 13%.
For COCCn1nnnc1C(c1cc2cc(C)ccc2[nH]c1=O)N1CCCCCC1 (centres undefined) the results were PNC inhibitor 31, Luc counter 2%, ALDH1A1 inh 25µM*, HPGD block -19% and Lamin A splicing 4%.
Screening C[C@H]1Cc2c(COc3ccccc3)nc3c(c2CO1)CN(C(=O)c1cc(I)ccc1F)CC3 returned Luc counter -3%[7.66 µM], ALDH1A1 inh -4%[13.5 µM], HPGD block 0% and Lamin A splicing 7%[9.22 µM].
